Measurements: PubChem BioAssay AID1259422 (The Scripps Research Institute Molecular Screening Center, 2018)
Hit rate of the full screen: of about 640,000 compounds, about 9,300 (1.5%) were called active. This is one part of a sample in which actives are shown more often than they occur. A number with no mark means an inactive call. Rule as the data show it: active = inhibition above about 32%; inactive = the rest.

Assay: TEAD-YAP interaction inhibition, primary screen, TEAD-YAP interaction inhibitor project, luminescence, HEK-TIYL cells (AID 1259422);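 also: 0% = median of test compound wells and 100% = reference inhibitor wells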
Settings: TEAD-Gal4/YAP UAS-luciferase luminescence, at 9.12 µM, stronger effect = higher value

Structure (SMILES)	inhibition
CC(=O)Nc1ccc(Nc2nc(N3CCN(c4ccccn4)CC3)nc3c2ncn3-c2ccsc2)cc1	19.9%
CCOC(=O)c1c(-c2cccc3ccccc23)csc1NC(=O)/C=C/C(=O)O	33.5% (active)
Cc1cc(/C=C2/C(=N)N3C=CSC3=NC2=O)c(C)n1-c1ccc(F)cc1	41.3% (active)
CCOC(=O)c1ccc(NC(=O)CSc2nnnn2-c2ccc([N+](=O)[O-])cc2)cc1	-1.87%
O=C(NCCCN1CCCC1=O)c1ccc2c(c1)N(Cc1ccccc1)C(=O)CS2=O (stereo not drawn)	-1.97%
Cc1ccccc1C1=NN2C(=N)/C(=C/c3c(C)nn(-c4ccccc4)c3Cl)C(=O)N=C2S1	-14.8%
CCOC(=O)C1CCN(Cn2[nH]c3nc4ccccc4n3c2=S)CC1	-6.77%
CCc1cc2c(=O)c(-c3ccc4c(c3)OCCCO4)coc2cc1OC	-34.2%
Cc1cc2c(cc1C)NC(c1cccc3ccccc13)C1=C(CC(C)(C)CC1=O)N2 (stereo not drawn)	-9.75%
O=C(Cc1ccccc1)Nc1c(C(=O)N2CCCCCC2)cnn1-c1ccccc1	-25.7%
COc1cc(/C=C2/SC(=Nc3ccccc3Cl)NC2=O)cc(OC)c1OC	-2.07%
Cc1ccc(CCC(=O)Nc2ncc(Cc3cc(Cl)ccc3Cl)s2)o1	43.6% (active)
O=C(Cn1c(=O)oc2cc(S(=O)(=O)NC3CCCC3)ccc21)N1CCCCCC1	-0.34%
CC1CCc2c(sc(NC(=O)c3ccccc3F)c2C(=O)N2CCOCC2)C1 (stereo not drawn)	-2.16%
O=C(Nc1ccccc1Br)c1ccc(Cl)c([N+](=O)[O-])c1	-1.84%
CCCOc1ccc(N2C(=O)CC(NCCc3ccc(Cl)cc3)C2=O)cc1 (stereo not drawn)	-11%
C=CCNC(=O)Cn1cnc2c([nH]c3ccc(C)cc32)c1=O	3.72%
Cc1ccnc(NC(c2ccc3cccnc3c2O)c2c(F)cccc2Cl)c1 (stereo not drawn)	34.7% (active)
O=C(Cc1ccc(Cl)c(Cl)c1)N1CCC(O)(c2ccccn2)CC1	0.43%
CCN(CC)C(=O)c1sc(NC(=O)c2cccc(OC)c2)c(C(=O)OC(C)C)c1C	7.6%
CN(CCO)c1ccc(/C=N/Nc2nncc3ccccc23)cc1	76.3% (active)
CC(C)Cn1c(C2CC(=O)N(c3ccccc3)C2)nc2ccccc21 (stereo not drawn)	3.79%
O=[N+]([O-])c1ccc(OCc2nnc(SCCN3CCOCC3)n2-c2ccccc2)cc1	3.41%
COc1ccc(C(=O)COC(=O)COc2ccccc2C#N)c(OC)c1	7.04%
CC(C)CC(C(=O)N1CCOCCN(C(=O)C(CC(C)C)N2C(=O)c3ccccc3C2=O)CCOCC1)N1C(=O)c2ccccc2C1=O (stereo not drawn)	-2.73%
Cc1ncn(-c2ccc(Nc3ncc4cccc(-c5ccc6scnc6c5)c4n3)cc2)n1	3.89%
CCOc1ccc(/C=N/NC(=O)c2cc(C(C)(C)C)[nH]n2)c(O)c1	59.8% (active)
Cc1ncc(-c2ccncn2)c(-c2ccc(C(F)(F)F)nc2)n1	6.09%
